PMC12136788
Positions count from the first letter of the chain named. The full ranking holds about 24,000 sequences; the median of “enrichment r” is about 0.99, and the highest 2% start at about 3.7. The list comes from a sample in which the highest values are over-represented; it also holds similar and randomly drawn sequences.

T1: UNK ZnF1-3 (human, UniProt Q9C0B0 31-174)
T1 sequence: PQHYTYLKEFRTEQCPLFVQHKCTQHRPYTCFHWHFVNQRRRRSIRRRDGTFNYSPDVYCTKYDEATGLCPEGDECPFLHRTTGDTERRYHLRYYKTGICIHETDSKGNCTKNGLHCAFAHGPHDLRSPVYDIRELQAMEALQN

B1: chr12:98991669:98991670:+_ENSG00000075415_ENST00000552981|hu_mus|motif|central (ssRNA)
RNA: GGGAGUUCUACAGUCCGACGAUCGAAUCCAUUAAAUAUGCCUUUGUACUUCUGAGGGUCCACCUGCAUGCGGCACUUUACGGAGUCCAGGGGAACAACAGCAGUGUGUGUCAGCCCACAACUUAAGACCCCACCAAAGCCACACAACAGAGGAUUGAGCAUCA
B2: chr4:115894766:115894767:+_ENSMUSG00000028698_ENSMUST00000030464|mus_hu|mus_mus_mus_hu_True|1_98 (ssRNA)
RNA: GGGAGUUCUACAGUCCGACGAUCUUCCACACGGAAAGUACUUGGGGGUUUUCCAACGGCCAGUACCAGUCCGGCCAAACUACCCGAACAGGGUCCUCCCCCUCUCUCCUACAGAACACAACAAAAUGCCCCCGAACCCCGAACCAACAGAGGAUUGAGCAUCA
B3: chr2:69705335:69705336:+_ENSMUSG00000068882_ENSMUST00000090852|mus_mus|FALSE|FALSE (ssRNA)
RNA: GGGAGUUCUACAGUCCGACGAUCUUGGCCUUUAUCGUCUAGCCAUUCUUUUAUAUCAUCAAGGGUGGCGUCAGUUGGGAAACCUUUAAUAUAAACAGAUCUGUUUUUUACAUCAUUCUUAUACUCAUCCGUCACUUCAGGGAGCAACAGAGGAUUGAGCAUCA
B4: chr1:23884524:23884525:-_ENSG00000117318_ENST00000374561|perfect_dup|FALSE|FALSE (ssRNA)
RNA: GGGAGUUCUACAGUCCGACGAUCUUUAAUAUACAUCGCAUUGUUACAGAAAGUCACCUUCCUGUAAAAAAGGUACAAAACCUAUAUACUCUAUUAUAGAGUUCAUAAAUCAGGGCAACAGAACCUUUCUCCAAGGAGACCAGACAACAGAGGAUUGAGCAUCA
B5: chr8:124405102:124405103:-_ENSMUSG00000040010_ENSMUST00000045557|mus_mus|motif|central (ssRNA)
RNA: GGGAGUUCUACAGUCCGACGAUCCCCAAAAAAACAAAAAGCCUCACAAAACAGCAGACCUCUGUACCCCCCCCCCAGUCGGAUGUAACAGGCUAGCCAUUAAUACAAUAGUAAAAGACAUUAUAACCACAGCACUAUCUCAGGCAACAGAGGAUUGAGCAUCA
B6: chr13:41369856:41369857:+_ENSMUSG00000091264_ENSMUST00000165561|mus_hu|FALSE|FALSE (ssRNA)
RNA: GGGAGUUCUACAGUCCGACGAUCGCACUUCAUUCUUGUACAAAGCAGGUAACACUAAACAGGAAGGUUGUUUAAUUCACAUCUCUUCUCCCUGGUAAACACUCAGCCCAGAGUUCAGUUGAGACAAACACGGAAACCUGGCAACAACAGAGGAUUGAGCAUCA
B7: chr8:122087627:122087628:-_ENSMUSG00000034189_ENSMUST00000036049|mus_mus|FALSE|FALSE (ssRNA)
RNA: GGGAGUUCUACAGUCCGACGAUCGCAUUAAAGGCGUGAGCCCCCACGCCCAGCCUGAGGAACAUCUUGAAAGCCAAUACUAUAAUCAGUCACCUGUAAAAGGAAAACAGGUGACUUCUCAAAAAAAAAAAAAAAAGAAAGAAACAACAGAGGAUUGAGCAUCA
B8: chr8:122087627:122087628:-_ENSMUSG00000034189_ENSMUST00000036049|mus_mus|motif|central (ssRNA)
RNA: B7 RNA with U80G, A81G
B9: chr12:48362563:48362564:+_ENSG00000134291_ENST00000256686|hu_hu|hu_hu_hu_mus_False|98_108 (ssRNA)
RNA: GGGAGUUCUACAGUCCGACGAUCUCCGAAGGGUGAAUCAAGCCCCACUUGCGGGGGAAACUGUAAUCACUUUGUAUGGGGAAGGAAAAGAAACGCCAAAAACUUUCCAAAAAGCGGGGGUGGGGUGAGGCGGGAGGGGGAGGUCAACAGAGGAUUGAGCAUCA
B10: 107960272_107965159_2041_CDS_ENSG00000166266_ENST00000393094|human|control|control (ssRNA)
RNA: GGGAGUUCUACAGUCCGACGAUCUCUAGCAAGCUUGUUUACAUAAUCCGCUGGCAUACCAACUUCUCUUAGCCACUCUACCAUGUUUUCUUCAAUUUCACUAUCGGCAGAGAUGUCUAAUAUAAGACGUCGUGUCAAAUGAGCCAACAGAGGAUUGAGCAUCA
B11: chr1:95363480:95363481:-_ENSG00000117519_ENST00000538964|hu_mus|FALSE|FALSE (ssRNA)
RNA: GGGAGUUCUACAGUCCGACGAUCCGUGCCCUGGCUUCCGUUGUGAAUGACAGGUUCUGUGGGUGCGGCACAGUACUUGGGGUCAUAUACUUGCCGCCCAAGCCCAUACACGCUCAUUCCUUUCUGGGAAGCAACUUUGUUGGUCAACAGAGGAUUGAGCAUCA
B12: chr12:48362563:48362564:+_ENSG00000134291_ENST00000256686|hu_hu|hu_hu_hu_mus_False|58_98 (ssRNA)
RNA: GGGAGUUCUACAGUCCGACGAUCUCCGUCAAGCCCUUCAAGCCCCACUUGCGGGGGAAACUGUAAUCACUUUGUAUUUCUAAAAAAAAGAAACGCCAAAAACUUUCCAAAAAGCGGGGGUGGGGUGAGGCGGGAGGGGGAGGUCAACAGAGGAUUGAGCAUCA
B13: chr8:59070621:59070622:+_ENSMUSG00000038206_ENSMUST00000040218|mus_mus|FALSE|FALSE (ssRNA)
RNA: GGGAGUUCUACAGUCCGACGAUCAAACAUGAUGAGCAAAUUAAGAAAAGUUCUGUAAAAUUAGUUAGUUCUGAGAUUUCUAAACUAGAAAACAGUGAAACAAAAAAGGGGGGGUGCAGUCAAGCUGGAUUUUACACACAGGCUCAACAGAGGAUUGAGCAUCA
B14: chr16:94690093:94690094:+_ENSMUSG00000040785_ENSMUST00000117648|mus_hu|mus_mus_mus_hu_True|8_88 (ssRNA)
RNA: GGGAGUUCUACAGUCCGACGAUCGGGCUGGGAUGACGGACACACAGAUCUUCCCAGAGGGGGAAAAAGUCUUAGUCGAUACUAAUUAAAAAGUGUUAAUGAUUUUUGAAAAUCAGAUUACAUCUAUUUGAAUCAUAAAGCAAACAACAGAGGAUUGAGCAUCA
B15: 219445452_219447802_500_3pUTR_ENSG00000144580_ENST00000542068|human|control|control (ssRNA)
RNA: GGGAGUUCUACAGUCCGACGAUCCUGGAUGUGAUGCUACACAUUGCAGUAAUGCCAGAGCAUUGCAAACUCUGUUAGACUGGUGUGCUGUCAAGGUGGGUGGGUUGAUAGAUGGAUAAAUAUUUACAAUUUCCUGUAAAAGUGCAACAGAGGAUUGAGCAUCA
B16: 60821080_60823165_1073_3pUTR_ENSMUSG00000021559_ENSMUST00000077453|mouse|control|control (ssRNA)
RNA: GGGAGUUCUACAGUCCGACGAUCUUCGACUAAGUGCUUGUUGGGUGUCUUUAGGCUUGAUCCAGGGGUGCUGCAAACUGUCCUGGAUUGUCAUCCUCUUCUUUGGAUCCUUGACCAGCAGUCUUCUGAUGAAAUCUUUGGCAACAACAGAGGAUUGAGCAUCA
B17: chr8:59070621:59070622:+_ENSMUSG00000038206_ENSMUST00000040218|mus_mus|motif|central (ssRNA)
RNA: B13 RNA with U80G, A81G, U85G, A86G
B18: chr5:136386016:136386017:-_ENSMUSG00000051391_ENSMUST00000055808|mus_mus|motif|central (ssRNA)
RNA: GGGAGUUCUACAGUCCGACGAUCGGGGGUAUUUAACGGUUUCUGUUUUUGUGAUGGGCUGACCUUAAGGGUAAAGAAGAACGGAAAAAAAAAGUAUCCCCCGCAGCCCCCUCCCAAACACCCAUCAACCAAAACGGAACAGGGCAACAGAGGAUUGAGCAUCA
B19: chr1:186721242:186721243:-_ENSMUSG00000026620_ENSMUST00000027929|mus_mus|FALSE|FALSE (ssRNA)
RNA: GGGAGUUCUACAGUCCGACGAUCAUAAUGAGUAUUAAAAAGAUGUGCCUUUUCUAGUGGCUUUACGUCGCAUACGUCACUAAUUAUGAAAGAAGGCAAAUGACCAGUUACAAAGCUCCACAUGACUGGAAUAAUGAUGUGGAACAACAGAGGAUUGAGCAUCA
B20: chr1:169302553:169302554:-_ENSMUSG00000026688_ENSMUST00000028005|mus_mus|FALSE|FALSE (ssRNA)
RNA: GGGAGUUCUACAGUCCGACGAUCAUGCAGGCAGGAGCUUUAGGUAUGAGGCUGAUGCCAGAUAAGUUUUUAUUAUAUUAAAAAAAAAAAAAAAACCAGUGCAACUGGAAAUCAGGGUGAGUCGCUGGAGGUGAGUGAGAGUCGCAACAGAGGAUUGAGCAUCA

molecular target: T1, UNK ZnF1-3; experiment: nsRBNS (natural sequence RNA bind-n-seq); RBNS binding buffer (assumed for nsRBNS): 25 mM Tris pH 7.5, 150 mM KCl, 3 mM MgCl2, 0.01% Triton X-100, 500 ug/ml BSA, 20 U/ml SUPERase-In, 4 C; UNK is unkempt and MSI1 is Musashi-1; names of the RNAs are library labels; protein concentration not given here; high values mean tight binding

| Binder | binding signal |
| --- | --- |
| B1 | 1.12 enrichment R |
| B2 | 1.29 enrichment R |
| B3 | 1.08 enrichment R |
| B4 | 0.848 enrichment R |
| B5 | 2.38 enrichment R |
| B6 | 1.42 enrichment R |
| B7 | 5.88 enrichment R |
| B8 | 4.56 enrichment R |
| B9 | 1.98 enrichment R |
| B10 | 0.643 enrichment R |
| B11 | 0.529 enrichment R |
| B12 | 1.56 enrichment R |
| B13 | 7.52 enrichment R |
| B14 | 1.05 enrichment R |
| B15 | 1.19 enrichment R |
| B16 | 0.466 enrichment R |
| B17 | 9.45 enrichment R |
| B18 | 0.928 enrichment R |
| B19 | 0.52 enrichment R |
| B20 | 7.4 enrichment R |
